From PubChem BioAssay (NCATS)
Inconclusive results are not listed. Activity calls are given as the source filed them. Calls come from the whole dose curve; as a rule, active = well fitted curve in the direction sought with a large enough effect; inconclusive = small, poorly fitted or top-dose-only effect, or another doubt; inactive = no such curve, though single readings can be large; an effect the other way counts as inactive or inconclusive.

Biological target: Aldehyde dehydrogenase, mitochondrial (Homo sapiens) (UniProt P05091)
Experiment: qHTS for Inhibitors of the Aldehyde Dehydrogenase Family (ALDH2) Primary screen (AID 2061308);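 note: plate controls were vehicle for no effect and reference inhibitor for full effect; nearly all actives have a fitted effect of over 55% in size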
Details: ALDH2 enzyme inhibition qHTS, 1536-well; series mostly up to 56 µM; activity change, negative = inhibition: at the top concentration

Compound	activity change, negative = inhibition	Potency
CC(=O)O[C@]1(C(C)=O)CC[C@H]2[C@@H]3CCC4=CC(=O)CCC4=C3[C@@H](c3ccc(N(C)C)cc3)C[C@@]21C	-10.2% (inactive)	–
O=C(CNC(=O)c1cccc(C(F)(F)F)c1)N[C@@H]1CCN(Cc2ccc(Cl)cc2)C1	7.08% (inactive)	–
CCOC(=O)N1CCC(NCCNC(=O)c2ccccc2C)CC1	8.39% (inactive)	–
FC(F)(F)c1nnc2c(Sc3ccccc3)nc3ccc(Cl)cc3n12	0.0628% (inactive)	–
O=C(N[C@H](Cc1cscn1)C(=O)N[C@@H](CC1CCCCC1)[C@@H](O)[C@@H](O)C1CC1)c1nc2ccccc2[nH]1	-14.1% (inactive)	–
CN1CCOC(c2ccccc2)c2ccccc2C1 (stereo not drawn)	3.98% (inactive)	–
Cc1ccc2nc(N)[nH]c(=O)c2c1Sc1ccncc1	-0.409% (inactive)	–
COc1c(C)cnc(Cn2cc(C#CCC(C)(C)O)c3c(Cl)nc(N)nc32)c1C	41.3% (inactive)	–
CCCN1CCC[C@@H](c2cccc(S(C)(=O)=O)c2)C1	1.2% (inactive)	–
O=C(NCCCn1ccnc1)c1cc(-c2ccco2)on1	2.01% (inactive)	–
Cc1nc(C)c(-c2ccc(C3CCC(CC(=O)O)CC3)cc2)nc1C(N)=O (stereo not drawn)	5.98% (inactive)	–
Cc1cc(OCCN2CCOCC2)nn1-c1ccc2ccccc2c1	-6.48% (inactive)	–
CCCCOc1cc(C(=O)OCCN(CC)CC)ccc1N	0.178% (inactive)	–
O=c1cc(OCc2ccc(F)cc2)ccn1-c1ccc(OCCN2CCCC2)cc1	5.13% (inactive)	–
COc1ccc(N2CCN(CCCNC(=O)Cn3c(=O)c4cccn4c4c(C)ccnc43)CC2)cc1	-3.88% (inactive)	–
Cc1cc(C(=O)Cn2cc(C#N)ccc2=O)c(C)n1Cc1ccccc1	-3.05% (inactive)	–
CCn1c(=O)n([C@H]2CCCN(c3nccc(-c4cc5ccccc5o4)n3)C2)c2ccccc21	-2.68% (inactive)	–
OC1CCC(Nc2nc(-c3ccccc3)nc3[nH]ccc23)CC1 (stereo not drawn)	-2.07% (inactive)	–
CN(C1CCc2c(c3ccccc3n2CC(=O)O)C1)S(=O)(=O)c1ccc(F)cc1 (stereo not drawn)	–	inactive
CC(C)(C#N)c1ccc(N2C(=O)OCc3cnc4ccc(-c5cnc6ccccc6c5)cc4c32)cc1	0.821% (inactive)	–
CCn1c2ccccc2c2cc(CNC)ccc21	–	inactive
O=C(O)Cn1nnc(-c2ccc(CN(CCCCOc3ccc(CN4CCCC4)cc3)CCc3ccccc3)cc2)n1	-9.6% (inactive)	–
Cn1c(SCC(=O)N2CCC[C@H]2C(=O)Nc2ccccc2-c2ccccc2)nc2ccccc21	14.4% (inactive)	–
O=C(Nc1cccnn1)N1CCN(c2nccc(-c3ccc(F)c(F)c3)n2)CC1	-3.15% [at 114 µM] (inactive)	–
CN(C)CCCOc1nn(Cc2ccccc2)c2ccccc12	5.66% (inactive)	–
CC1(C)[C@H]2C[C@H](C/C=C\CCCC(=O)O)[C@@H](NC(=O)c3csc4ccc(O)cc34)[C@@H]1C2	8.14% (inactive)	–
C=CCCN1CCC2(CC1)CN(C(=O)c1c(F)cccc1F)c1ccc(Cl)cc12	14.7% (inactive)	–
CCCCOC(=O)NC(=O)C1c2ccccc2Oc2ccccc21	4.79% (inactive)	–

Biological target: Retinaldehyde dehydrogenase 3 (Homo sapiens) (UniProt P47895)
Experiment: qHTS for Inhibitors of the Aldehyde Dehydrogenase Family (ALDH1A3) Validation screen (AID 2061312); note: nearly all actives have a fitted effect of over 45% in size; note: potency is the fitted concentration of half-maximal effect; for activity change, negative = inhibition: % is set by controls: 0 for no effect and ±100 for the full control effect
Details: ALDH1A3 enzyme inhibition qHTS validation, fluorescence; series mostly up to 84.7 µM; activity change, negative = inhibition: at the top concentration

Compound	activity change, negative = inhibition	Potency
C[C@]12CC[C@@H]3c4ccc(OC(=O)c5ccccc5)cc4CC[C@H]3[C@@H]1CC[C@@H]2O	-17.4% (inactive)	–
C[C@@H]1C(=O)O[C@H]2CC34[C@H]5C[C@@H](C(C)(C)C)C36[C@@H](OC(=O)[C@@H]6O)OC4(C(=O)O5)[C@]21O (stereo partly drawn)	12.8% (inactive)	–
CC[C@H]1CN(c2nc(N)c(C(N)=O)nc2Cl)CCN1C1CCN(Cc2ccc(Cl)cc2)CC1	-29.7% (inactive)	–
Cc1ccc(C(=O)C(C)CN2CCCCC2)cc1 (stereo not drawn)	-9.07% (inactive)	–
COc1cnc(-n2cnc(C)n2)c2[nH]cc(C(=O)C(=O)N3CCN(C(=O)c4ccccc4)CC3)c12	-35.8% (inactive)	–
O=C(Nc1ccc(-n2nc(C(F)(F)F)cc2C(F)(F)F)cc1)c1ccncc1F	-7.86% (inactive)	–
CCCCNc1ccc(-c2ccc(CN3CCOCC3)cn2)c(NC2CCC(O)CC2)c1 (stereo not drawn)	12.9% [at 42.4 µM] (inactive)	–
Cc1cc(C)c(S(=O)(=O)n2cc(C)cc2C)c(C)c1	-11.6% (inactive)	–
COc1ccc(C(=O)N(CCC(C)C)Cc2nc(C)c(C)n2Cc2ccccc2C)c(OC)c1	67.9% (inactive)	–
CN1CC2CN(c3ccc4oc5ccccc5c(=O)c4c3)CC2C1 (stereo not drawn)	99.5% [at 42.4 µM] (inactive)	–
O=C(Nc1cc(-c2ccccc2)nn1-c1ccccc1)c1ccc([N+](=O)[O-])cc1	-3.18% (inactive)	–
COc1ccc(Cl)cc1[C@@]1(F)C(=O)Nc2cc(C(F)(F)F)ccc21	26.7% (inactive)	–
CC(=O)O[C@]1(C(C)=O)CC[C@H]2[C@@H]3CCC4=CC(=O)CCC4=C3[C@@H](c3ccc(N(C)C)cc3)C[C@@]21C	47.9% (inactive)	–
O=C(CNC(=O)c1cccc(C(F)(F)F)c1)N[C@@H]1CCN(Cc2ccc(Cl)cc2)C1	25.3% (inactive)	–
CCOC(=O)N1CCC(NCCNC(=O)c2ccccc2C)CC1	-1.34% (inactive)	–
FC(F)(F)c1nnc2c(Sc3ccccc3)nc3ccc(Cl)cc3n12	0.082% (inactive)	–
O=C(N[C@H](Cc1cscn1)C(=O)N[C@@H](CC1CCCCC1)[C@@H](O)[C@@H](O)C1CC1)c1nc2ccccc2[nH]1	46.4% (inactive)	–
CN1CCOC(c2ccccc2)c2ccccc2C1 (stereo not drawn)	18% (inactive)	–
Cc1ccc2nc(N)[nH]c(=O)c2c1Sc1ccncc1	–	7.94 µM (active)
COc1c(C)cnc(Cn2cc(C#CCC(C)(C)O)c3c(Cl)nc(N)nc32)c1C	59.1% (inactive)	–

Compound	activity change, negative = inhibition	Potency
CCCN1CCC[C@@H](c2cccc(S(C)(=O)=O)c2)C1	13.7% (inactive)	–
O=C(NCCCn1ccnc1)c1cc(-c2ccco2)on1	41.4% (inactive)	–
Cc1nc(C)c(-c2ccc(C3CCC(CC(=O)O)CC3)cc2)nc1C(N)=O (stereo not drawn)	25.2% (inactive)	–
Cc1cc(OCCN2CCOCC2)nn1-c1ccc2ccccc2c1	-9.4% (inactive)	–
CCCCOc1cc(C(=O)OCCN(CC)CC)ccc1N	-2.93% (inactive)	–
O=c1cc(OCc2ccc(F)cc2)ccn1-c1ccc(OCCN2CCCC2)cc1	223% (inactive)	–
COc1ccc(N2CCN(CCCNC(=O)Cn3c(=O)c4cccn4c4c(C)ccnc43)CC2)cc1	-36.2% (inactive)	–
Cc1cc(C(=O)Cn2cc(C#N)ccc2=O)c(C)n1Cc1ccccc1	2.09% (inactive)	–
CCn1c(=O)n([C@H]2CCCN(c3nccc(-c4cc5ccccc5o4)n3)C2)c2ccccc21	-0.0276% (inactive)	–
OC1CCC(Nc2nc(-c3ccccc3)nc3[nH]ccc23)CC1 (stereo not drawn)	147% (inactive)	–
CN(C1CCc2c(c3ccccc3n2CC(=O)O)C1)S(=O)(=O)c1ccc(F)cc1 (stereo not drawn)	–	inactive
CC(C)(C#N)c1ccc(N2C(=O)OCc3cnc4ccc(-c5cnc6ccccc6c5)cc4c32)cc1	9.4% (inactive)	–
CCn1c2ccccc2c2cc(CNC)ccc21	12.7% (inactive)	–
O=C(O)Cn1nnc(-c2ccc(CN(CCCCOc3ccc(CN4CCCC4)cc3)CCc3ccccc3)cc2)n1	-62.7% (inactive)	–
Cn1c(SCC(=O)N2CCC[C@H]2C(=O)Nc2ccccc2-c2ccccc2)nc2ccccc21	-29.2% (inactive)	–
O=C(Nc1cccnn1)N1CCN(c2nccc(-c3ccc(F)c(F)c3)n2)CC1	37.3% [at 169 µM] (inactive)	–
CN(C)CCCOc1nn(Cc2ccccc2)c2ccccc12	71.3% (inactive)	–
CC1(C)[C@H]2C[C@H](C/C=C\CCCC(=O)O)[C@@H](NC(=O)c3csc4ccc(O)cc34)[C@@H]1C2	-30.9% (inactive)	–
C=CCCN1CCC2(CC1)CN(C(=O)c1c(F)cccc1F)c1ccc(Cl)cc12	84.3% (inactive)	–
CCCCOC(=O)NC(=O)C1c2ccccc2Oc2ccccc21	30.7% (inactive)	–
